Rows were chosen to be rich in hits. Some 2% of all compounds tested hit in one or more screens of this group.
TRb SRC2 PPI: inhibitors of human thyroid hormone receptor beta-SRC2 interaction; P10828; TRbeta-SRC2 peptide binding, fluorescence polarization; receptor liganded with 1 µM T3; Potency, µM (titrated, usually from 106 µM), for inactives: at the highest dose activity change, negative = inhibition, most hits filed as inhibitors; 0.065% of 280,000 active; AID 1469;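 further: potency means the concentration at half of the fitted maximal effect; plate controls were bound peptide for no effect and peptide without receptor for full effect; nearly all actives have a fitted effect of over 50% in size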
Target sequence (P10828 whole entry, looked up): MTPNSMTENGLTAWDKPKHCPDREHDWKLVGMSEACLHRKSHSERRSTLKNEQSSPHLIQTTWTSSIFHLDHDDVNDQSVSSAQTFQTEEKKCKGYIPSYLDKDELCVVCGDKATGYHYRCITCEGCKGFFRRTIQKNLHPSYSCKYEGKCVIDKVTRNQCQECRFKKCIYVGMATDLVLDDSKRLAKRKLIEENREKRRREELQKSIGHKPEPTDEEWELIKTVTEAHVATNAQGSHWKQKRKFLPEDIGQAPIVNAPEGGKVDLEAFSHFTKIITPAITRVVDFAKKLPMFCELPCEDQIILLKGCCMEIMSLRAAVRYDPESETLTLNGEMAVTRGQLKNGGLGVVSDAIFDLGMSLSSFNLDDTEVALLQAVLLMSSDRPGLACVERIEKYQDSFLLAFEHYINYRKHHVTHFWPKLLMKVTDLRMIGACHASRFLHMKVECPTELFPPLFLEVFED
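Fluorescence polarization of 20 nM Texas Red SRC2 peptide with 0.6 uM human TRb ligand-binding domain, in Tris buffer with 1uM T3 and 5% DMSO. Incubated 5 hr ambient; normalized to unbound and bound controls.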
HTT aggregate: mutant huntingtin aggregation inhibition; 1.1% of 220,000 active; PC12 HttQ103-GFP aggregates, Acumen cytometry, 40 h; Potency, µM (top dose mostly 46.1 µM), without a hit: top-dose activity change, negative = inhibition, most hits filed as inhibitors; further: potency means the concentration at half of the fitted maximal effect; on the % scale 0 is the no-effect control and ±100 the full control effect; nearly all actives have a fitted effect of over 60% in size
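Aggregate formation scored by laser-scanning cytometer (488 excitation, 500–530 emission) in lysed PC12 cells expressing Q103-GFP after 100 nM tebufenozide induction; library tested in dose series, with ATPLite reagent added in the multiplex.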
Coupling enz: inhibits coupling enzyme system, counter-screen for aldolase hits. coupling enzyme system counterscreen, AmpLite Red fluorescence. activity change, negative = inhibition, % at 58.2 µM, hits read low. 0.67% of 290,000 active. AID 2472; in the data active means activity change below about -30%; further: on the % scale 0 is the no-effect control and ±100 the full control effect
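Fluorescence at 525 nm excitation and 598 nm emission measured inhibition of the coupled detection system without aldolase. Compounds (at 57.5 uM final) were preincubated 10 min at room temperature with coupling enzyme reagent before a 20 min substrate/AmpLite Red step.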
TR SRC2 fluor cs: counter-screen for TRb-SRC2 inhibitors: fluorescence interference; TRb/SRC2 Texas Red total fluorescence interference; AID 1479; 0.29% of 280,000 active; Potency, µM (series often up to 106 µM), without a hit: top-dose fluorescence change, negative = quenching; active means well fitted curve in either direction with a large enough effect; inconclusive means small, poorly fitted or top-dose-only effect; further: potency means the concentration at half of the fitted maximal effect; on the % scale 0 is the no-effect control and ±100 the full control effect
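Human TRb ligand-binding domain at 0.6 uM with 20 nM Texas Red SRC2 peptide in Tris buffer containing 1 uM T3 and 5% DMSO, incubated with compound 5 h at ambient temperature. Total fluorescence (555/632 nm) calculated as parallel + 2 × perpendicular.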
HTT ATP protect: Huntington cell model cytoprotection by ATP luminescence; PC12 HTT-Q103 induced, cytoprotection, ATP luminescence, 40 h; Potency, µM (series often up to 56.4 µM), without a hit: cytoprotection (ATP increase), hits mostly activators; 0.14% of 230,000 active; AID 1471; further: potency means the concentration at half of the fitted maximal effect; % of control where 0% means no effect; nearly all actives have a fitted effect of over 45% in size
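Compounds were screened for protection of PC12 cells against cell death after tebufenozide induction (100 nM final) of mutant Huntingtin exon 1 (Q103) fused to GFP.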
KDM4E inh: blocks human JMJD2E demethylase activity | JMJD2E catalytic domain, FDH-coupled NADH fluorescence (FDH is formaldehyde dehydrogenase) | AID 2147 | Potency, µM (doses to about 57.1 µM), inactives show at the highest dose activity change, negative = inhibition, hits mostly inhibitors | 1.6% of 230,000 active; active means well fitted inhibition curve with a large enough effect, not every such curve was filed as active; inconclusive means small, poorly fitted or top-dose-only effect, or another doubt; inactive means no such curve, though single readings can be large or run the other way;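 further: potency means the concentration at half of the fitted maximal effect; 0% = wells with enzyme and -100% = buffer wells without enzyme; nearly all actives have a fitted effect of over 50% in size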
Active calls of the source: *; ? = inconclusive; · = no result given; [ ] = another dose, or the depositor's remark. Unless noted, the call rests on the fitted dose curve; in most records, active means well fitted curve in the direction sought with a large enough effect; inconclusive means small, poorly fitted or top-dose-only effect, or another doubt; inactive means no such curve, though single readings can be large; an effect the other way counts as inactive or inconclusive.

SMILES	TRb SRC2 PPI	HTT aggregate	Coupling enz	TR SRC2 fluor cs	HTT ATP protect	KDM4E inh
O=C(NCc1cccc(Cl)c1)c1cc(COc2ccc3ncccc3c2)on1	-3.9%	-3.6%[9.22 µM]	8.1	-0.9%	-1.9%[10 µM]	?
COc1ccc(Cn2nnc3c(C)n[nH]c(=O)c32)cc1	·	·	-0.3	·	·	·
Cc1csc(=Nc2c(C)n(C)n(-c3ccccc3)c2=O)n1Cc1ccccc1	-3.2%	6.3%[9.22 µM]	-0.8	-0.6%	-10.6%	-0.3%
COc1cc(OC)c(C2C(C(=O)O)c3ccccc3C(=O)N2C)cc1OC (centres undefined)	10.8%	-9.8%	-39.9*	-0.4%	7.9%	?
COc1cc(/C=N/Nc2ccc3ccccc3c2)ccc1OC(=O)c1ccco1	-0.8%	?	-0.8	-0.9%	-8.1%[10 µM]	20µM*
COc1ccc(-n2nc(C(=O)NCC(=O)N3CCCCCC3)c3ccccc3c2=O)cc1	·	·	0.6	·	·	·
CCOC(=O)CNc1ccc2c(c1)OCO2	-21.7%	-3.7%	-38.4*	-1.7%	-13.2%[0.074 µM]	?
CC(C)CC(=O)Nc1ccc2nc(SCC(=O)N3CCOCC3)sc2c1	-13.9%	·	·	1259µM*[quencher]	·	·
COc1cc(C2N(c3ccccc3)CCN2c2ccccc2)cc(OC)c1OC	-7.7%	1.7%	-36.4*	-1.7%	-1.7%	?
O=[N+]([O-])c1cccc(N=Cc2sc3ccccc3c2O)c1	18.7%	15.9%	0.2	9.7%	11.2%	28.2µM*
CCN1CCc2c(sc(N)c2C#N)C1	0.4%	7.7%	-18.4	5.6%	0.3%[10 µM]	?
Cc1ccc(C(=O)CC2(O)C(=O)N(Cc3ccccc3)c3ccccc32)o1 (centres undefined)	-4.9%	-14.6%	3.2	0.8%	-17.0%[0.074 µM]	0.3%
COc1cc(OC)c(NC(=O)Nc2nnc(N(C)C3CCCCC3)s2)cc1Cl	3.0%	·	·	0.7%	·	·
COC(=O)c1ccc(C(=O)Nc2ccc(N)cc2N)cc1	-2.4%	2.9%	-34.0*	7.0%	-13.1%	-29.1%
Cc1cc(NC(=O)c2cc(-c3ccccc3C)nc3ccccc23)no1	-2.2%	?	-1.8	-1.4%	·	-3.5%
O=C(CSc1nc2ccccc2o1)N/N=C/c1ccco1	·	·	-10.2	·	·	·
Cc1ccccc1CNC(=O)Cn1cc2c(n1)-c1c(oc(C(=O)N3CCCC3)c1C)CC2	-10.8%	·	·	-2.9%	·	·
CCNc1nc(NC(C)C)nc(N(C#N)CCOc2ccc(Cl)cc2Cl)n1	-12.6%	35.5µM*	-3.4	-2.9%	-5.4%	?
CC(=O)c1ccc(NC(=O)Cn2c3ncccc3c(=O)n2-c2ccc(C)cc2)cc1	?	·	·	89.1µM*[quencher]	·	·
CC(=O)Nc1ccc(NC(=O)/C=C/c2cccc(C(F)(F)F)c2)cc1	?	13.6%	0.2	3.16µM*[quencher]	-6.9%[1.9 µM]	4.7%
Cc1ccc(S(=O)(=O)/N=C2\C(=O)c3ccccc3C([O-])=C2n2cc[n+](CCC(C)C)c2)cc1	2.3%	?	-52.0*	-0.8%	-92.7%	-2.1%
COC(=O)c1c(Oc2ccc(OC)cc2)nnc(-c2ccccc2)c1-c1ccccc1	-7.5%	·	·	794µM*[quencher]	·	·
COCCCNC(=O)c1oc2c(c1C)-c1nn(Cc3cccc(Cl)c3)cc1CC2	2.6%	·	·	-26.7%	·	·
C[C@@]12C=Cc3occc3C1CC[C@@]13C[C@@H](CCC12)[C@@](O)(CO)C3 (some centres undefined)	18.2%	·	1.9	?	-69.6%	·
CN1CCN(CCC(=O)N/N=C/c2ccccc2F)CC1	-2.8%	-8.1%[9.22 µM]	2.7	-0.8%	16.4%[10 µM]	5.5%
O=C(NCCCNc1ccc(C(F)(F)F)cc1[N+](=O)[O-])c1ccc(Cl)cc1	2.0%	11.2µM*	-1.8	-2.1%	-33.0%	-5.4%

Assay outcomes: PubChem, National Center for Advancing Translational Sciences (NCATS)
